# Data reported in the supplement of paper PMC8387472.
# Counter-ions that a name gives are not always drawn. ± gives the standard deviation of the averaged measurements.
# Test system: mESC LDLR-Dup GFP reporter (SpCas9 MH-deletion repair)
# Experiment: fraction of GFP+ cells relative to DMSO control (fold change); higher = more MH-deletion repair to in-frame LDLR (or more editing)
# Conditions: 2 µM; 7 days post-transfection
row,SMILES,fraction of GFP+ cells
1,CN(C)CC(=O)Nc1ccc2[nH]c(=O)c3ccccc3c2c1,1.02 ± 0.06
2,CN(N=O)C(=O)NC1C(O)OC(CO)C(O)C1O (stereo not given) [Streptozotocin (STZ)],2.1 ± 0.29
3,N=C1CCCN1Cc1[nH]c(=O)[nH]c(=O)c1Cl [Tipiracil hydrochloride],0.837 ± 0.26
4,O=C(O)c1cc(=O)[nH]c(=O)[nH]1 [Orotic acid (6-Carboxyuracil)],0.847 ± 0.26
5,N#Cc1ccc(COC[C@H]2O[C@@H](n3c(NCc4ccc(Cl)c(Cl)c4)nc4c(N)ncnc43)[C@H](O)[C@@H]2O)cc1,1.89 ± 0.17
6,CC1COc2c(N3CCN(C)CC3)c(F)cc3c(=O)c(C(=O)O)cn1c23 (stereo not given) [Ofloxacin],1.08 ± 0.19
7,COc1cc(Br)c(Nc2nc(-c3c(C)nc4ncccn34)cs2)c(Br)c1,0.111 ± 0.028
8,O=S(=O)(c1cccc2cnccc12)N1CCCNCC1 [Fasudil (HA-1077) HCl],2.2 ± 0.25
9,Cc1ccc(CNc2ncnc3ccc(-c4ccc(CO)o4)cc23)o1,1.08 ± 0.19
10,CN(C)c1nc(N(C)C)nc(N(C)C)n1 [Altretamine],1.41 ± 0.41
11,C[C@H](CN(C)C)Oc1nc(Nc2cc3cccc(Cl)c3cn2)cnc1C#N,1.28 ± 0.15
12,COc1c(N2C[C@@H]3CCCN[C@@H]3C2)c(F)cc2c(=O)c(C(=O)O)cn(C3CC3)c12 [Moxifloxacin HCl],0.624 ± 0.29
13,CC(=O)Nc1ccc(NC(=S)NC(=O)c2ccc(C(C)(C)C)cc2)cc1 [Tenovin-1],0.623 ± 0.14
14,C[C@@H](N)[C@H]1CC[C@H](C(=O)Nc2ccncc2)CC1,1.31 ± 0.91
15,CCn1cc(C(=O)O)c(=O)c2cc(F)c(N3CCNCC3)cc21 [Norfloxacin],1.01 ± 0.13
